Data published in PubChem BioAssay AID2314 (National Center for Advancing Translational Sciences (NCATS), 2010).
Among all 300,000 compounds or so, about 37,000 (12%) were called active. No stated cut-off is given here; in the data, active means max response mostly above about 13% (no sharp cut-off); inactive means mostly below about 14%. Only a selection was taken, and actives are over-represented in it overall.

Test: Cycloheximide Counterscreen for Small Molecule Inhibitors of Shiga Toxin; further: read at 38.3 µM for the half of the compounds with a filed dose; 0% is about no effect
Details: cell reporter, cycloheximide protein synthesis inhibition counterscreen; stronger effect = higher value
For `Cc1cc(C)c(S(=O)(=O)c2cc(F)ccc2C)c(=O)[nH]1`, the max response was 2.04% (inactive).
In the case of `COc1ccc(NC2=CC(=S)NC(C)(C)C2)cc1`, the max response is reported as -1.18% (inactive).
In the case of `COc1ccc(C2/C=C\CN(Cc3ccco3)C(C)C(=O)N2Cc2ccc(F)cc2)cc1` (stereo unspecified), the max response is reported as 10.6% (inactive).
For `C/C(=N\N)c1c(-c2ccccc2)c2cc(Br)ccc2[nH]c1=O`, the max response was 1% (inactive).
With `COc1cc(C(=O)NCc2nnc(SCC(=O)Nc3nc4ccc(C)cc4s3)o2)cc(OC)c1OC` the max response was 4.75% (inactive).
With `Cc1ccc(S(=O)(=O)NCCSC(C)(C)C)cc1` the max response was 1.94% (inactive).
In the case of `Cc1cc(C)c(C(=O)CSc2nc(C)cc(=O)[nH]2)c(C)c1`, the max response is reported as 6.02% (inactive).
For `CCOC(=O)CSc1nnc(-c2ccncc2)o1`, the max response was 1.84% (inactive).
With `Cc1cccc(NC(=O)c2ccccc2NC(=O)C(C)(C)C)n1` the max response was -4.22% (inactive).
With `CCCCNC(=O)N(O)C1N(/N=C/c2ccccc2O)C(=S)SC1(C)C` (stereo unspecified) the max response was 40.5% (active).
In the case of `CC(C)(C)c1ccc(C(CC(=O)O)NS(=O)(=O)Cc2ccccc2)cc1` (stereo unspecified), the max response is reported as -5.97% (inactive).
With `COc1ccc(NC(=O)NCc2ccc3c(c2)OCO3)c(OC)c1` the max response was -2.52% (inactive).
With `COc1ccc(CNc2nccs2)cc1` the max response was 15.6% (active).
With `CCOC(=O)C(Cc1ccccc1)NC(=O)CCC(=O)c1ccc(OC)cc1` (stereo unspecified) the max response was -1.47% (inactive).
With `O=C(NCc1ccco1)c1cc2sccc2n1Cc1ccc(F)cc1` the max response was 45.3% (active).
For `Cc1cc(C)n(S(=O)(=O)c2cccc([N+](=O)[O-])c2)n1`, the max response was 0.92% (inactive).
With `O=C(c1cc(COc2ccc(F)cc2F)on1)N1CCOCC1` the max response was 47% (active).
With `C/C=C/c1ccc(OCCCCN2CCC(C)CC2)c(OC)c1` the max response was 0.514% (inactive).
For `O=C(C[C@H]1C(=O)N(c2ccc(F)c(F)c2)C[C@@H]1Cc1ccccc1)Nc1ccccc1`, the max response was 2.14% (inactive).
With `Cc1nc2cc(C(F)(F)F)ccc2n1CCNc1nc(-c2cc(Cl)c(N)c(Cl)c2)cs1` the max response was -1.25% (inactive).
With `CCOC(=O)C1CCN(S(=O)(=O)c2c(C)noc2C)CC1` the max response was -1.8% (inactive).
In the case of `COc1cccc(Oc2ccc(N)cc2)c1`, the max response is reported as 19.4% (active).
With `CCOC(OCC)OCC` the max response was 6.84% (inactive).
With `CC1CCc2c(sc(NC(=O)c3ccc(Cn4cc(Br)cn4)o3)c2C(N)=O)C1` (stereo unspecified) the max response was 0.185% (inactive).
With `N#CCSc1nc2ccc(N3CCOCC3)cc2c(=O)n1CCc1ccccc1` the max response was 10.2% (inactive).
With `COc1ccc(C2C=C(c3ccc(Br)cc3)Nc3nc(NS(C)(=O)=O)nn32)cc1` (stereo unspecified) the max response was -3.16% (inactive).
In the case of `COc1cc(NC(=O)c2ccccc2NS(=O)(=O)c2ccc(Cl)s2)cc(OC)c1`, the max response is reported as 7.35% (inactive).
With `CCOC(=O)c1nnn2c1nc(N1CCN(c3ccccc3)CC1)c1ccccc12` the max response was -4.05% (inactive).
In the case of `COc1ccc(S(=O)(=O)N2CCCCCC2)cc1C(=O)OCC(=O)Nc1cc(C)on1`, the max response is reported as -1.32% (inactive).
For `O=C(Nc1cccc(F)c1)c1coc(=O)c(Br)c1`, the max response was 22.1% (active).
In the case of `COc1ccc([N+](=O)[O-])cc1NC(=O)CCc1ccccc1`, the max response is reported as -3.85% (inactive).
For `CC(=O)Nc1ccc(NC(=O)CSc2nnnn2-c2ccccc2F)cc1`, the max response was 9.54% (inactive).
With `CCN(c1ccc2c(c1)OCO2)S(=O)(=O)c1cc(Br)cc2c1N(C(=O)C1CC1)CC2` the max response was 10.1% (inactive).
With `N#Cc1ccc(-c2nc3cc(C#N)c(C#N)cc3nc2-c2ccccc2)cc1C#N` the max response was 18.4% (inactive).
In the case of `Cc1cc(C)c2oc(C(=O)Nc3ccc(S(=O)(=O)Nc4nccc(C)n4)cc3)cc(=O)c2c1`, the max response is reported as 5.57% (inactive).
With `COC(=O)C1CCN(C(=O)c2ccc3oc(Cc4ccc(Cl)cc4)nc3c2)CC1` the max response was -2.56% (inactive).
For `O=C(Nc1cccc(C(F)(F)F)c1)c1ccc(N2CCNCC2)c([N+](=O)[O-])c1`, the max response was 0.923% (inactive).
In the case of `CON(C)S(=O)(=O)c1ccc2c(c1)NC(=O)C1CCCN21` (stereo unspecified), the max response is reported as -1.81% (inactive).
In the case of `O=C(CSc1ccc(-c2ccco2)nn1)NCc1ccc2c(c1)OCO2`, the max response is reported as 3.12% (inactive).
For `O=C(N/N=C\C1CC=CCC1)c1ccc(Br)o1` (stereo unspecified), the max response was 29.4% (active).
In the case of `O=C(O)CSc1c2c(nc3cc(C(=O)Nc4cccc(C(F)(F)F)c4)ccc13)CCCC2`, the max response is reported as -2.41% (inactive).
For `CC(C)c1ccc(N2CCN(C(=O)c3ccccc3NC(=O)/C=C(\C(=O)O)c3ccccc3)CC2)cc1`, the max response was 24.6% (inactive).
In the case of `O=C(Nc1cccn(Cc2ccccc2Cl)c1=O)NC1CCCCC1`, the max response is reported as 10.8% (active).
With `Brc1ccc(-c2nnc(-c3ccccc3)o2)o1` the max response was 30.6% (active).
In the case of `Cc1nc(N2CCCCC2)sc1C=O`, the max response is reported as -2.42% (inactive).
In the case of `CCOCCCNC(=S)Nc1ccc2nc(N3CCN(CC)CC3)cc(C)c2c1`, the max response is reported as -1.07% (inactive).
In the case of `Cc1ccc(Nc2cc(C)nc3c(C)ccc([N+](=O)[O-])c23)cc1`, the max response is reported as 0.487% (inactive).
In the case of `Cc1ccc(Nc2ccccc2N)cc1`, the max response is reported as 33.2% (active).
For `O=C(NCc1cccnc1)C(=O)Nc1nc(-c2ccccc2)cs1`, the max response was 39.9% (active).
In the case of `CCC(=O)N1CCc2cc(S(=O)(=O)CCC(=O)N3CCN(c4ccccc4F)CC3)ccc21`, the max response is reported as 2.85% (inactive).
In the case of `COc1ccc(NC(=O)N2CCCC2C(=O)NCc2ccccc2Cl)cc1` (stereo unspecified), the max response is reported as -3.43% (inactive).
For `Cc1ccc(-c2csc(-c3cc(C)on3)n2)cc1`, the max response was 17% (active).
For `COc1cccc(/C=N/Nc2ccc(Cl)nn2)c1`, the max response was 25.6% (active).
In the case of `CCn1c2ccccc2c2cc(NC(=O)CNC)ccc21`, the max response is reported as -0.552% (inactive).
With `CCCCn1nc(C(=O)OCC(=O)Nc2sccc2C(N)=O)c2ccccc2c1=O` the max response was 11.3% (inactive).
In the case of `COc1c(O)ccc2c1CN1CCc3cc4c(cc3C1C2)OCO4` (stereo unspecified), the max response is reported as -3.13% (inactive).
In the case of `CCC(C)[C@@H](N)C(=O)O` (stereo partly specified), the max response is reported as -4.08% (inactive).
In the case of `Cc1ccccc1Cn1c2ccccc2c2cnn(CC(=O)NCc3ccco3)c(=O)c21`, the max response is reported as 1.52% (inactive).
In the case of `CCOC(=O)c1c(NC(C)=O)sc2c(O)c(Br)ccc12`, the max response is reported as -7.21% (inactive).
In the case of `CC(NC(=O)COc1ccccc1)C(=O)NC1=NCCS1` (stereo unspecified), the max response is reported as 4.07% (inactive).
For `COc1cc2ccccc2cc1C(=O)N(CCN(C)C)c1nc2c(F)cccc2s1`, the max response was -3.64% (inactive).
For `CCc1cc(=O)oc2c(C)c(OCC(=O)N3CC[C@@]4(O)CCCC[C@H]4C3)ccc12`, the max response was -0.987% (inactive).
In the case of `CC(=O)c1c(O)cc2n(c1=O)-c1ccc(Cl)cc1C2(C)C`, the max response is reported as -1.91% (inactive).
For `CCN(c1ccccc1)S(=O)(=O)c1ccc(NC(=O)C(C)(C)C)cc1`, the max response was -3.17% (inactive).
In the case of `COc1ccc(-c2cc(=O)oc3cc(OC(C)C(=O)NCC4CCC(C(=O)O)CC4)ccc23)cc1` (stereo unspecified), the max response is reported as -2.31% (inactive).
In the case of `CCCCNC(=O)CCNC(=O)c1ccc(C(C)(C)C)cc1`, the max response is reported as 5.17% (inactive).
For `COc1cccc(-c2nnc(SCCOc3ccc4c(C)cc(=O)oc4c3)o2)c1`, the max response was -1.4% (inactive).
In the case of `O=C(COC(=O)c1ccccc1)Nc1ccccc1Sc1ccccc1`, the max response is reported as 9.64% (inactive).
For `O=C(O)C1CCCN1S(=O)(=O)c1ccc(Br)cc1` (stereo unspecified), the max response was -3.32% (inactive).
With `CCn1c(SCC(=O)NC2CC2)nnc1-c1ccccn1` the max response was 7.07% (inactive).
In the case of `Cc1cc2c(c(=O)n1Cc1ccccc1)C1O[C@](CCCCN3C(=O)c4ccccc4C3=O)(Cc3ccccc31)O2`, the max response is reported as -2.41% (inactive).
For `O=C1c2ccccc2S(=O)(=O)N1Cc1c(F)cccc1Cl`, the max response was -0.645% (inactive).
For `O=S(=O)(NC1CC1)c1ccc(Cl)cc1`, the max response was -3.78% (inactive).
In the case of `Cc1ccccc1N(C(=O)CNC(=O)c1cccs1)C(C(=O)NC1CCCC1)c1ccncc1` (stereo unspecified), the max response is reported as -8.35% (inactive).
With `Cc1ccc(OCC(=O)Nc2ccc(-c3nc4ncccc4o3)cc2)cc1` the max response was -0.121% (inactive).
In the case of `O=C(NNC(=O)C1C2CCC(C2)C1C(=O)O)c1ccc(Cl)cc1` (stereo unspecified), the max response is reported as 17.2% (active).
In the case of `CCSc1nnc(-c2cc3c(s2)-c2ccccc2CC3)o1`, the max response is reported as 40.7% (active).
In the case of `Cc1cc(O)ccc1-c1cnc2ccccc2n1`, the max response is reported as 34.4% (active).
In the case of `CSCC[C@H](NC(=O)N1CCn2c1nc1ccccc12)C(=O)NCc1ccc2c(c1)OCO2`, the max response is reported as 0.519% (inactive).
For `COc1ccc2oc(=O)cc(-c3cc4ccccc4o3)c2c1`, the max response was 4.74% (inactive).
With `COc1cc(OC)cc(C(=O)NCCSCc2ccc(Cl)cc2)c1` the max response was 11.2% (inactive).
In the case of `CC(C)[C@H](NC(=O)N1CCn2c1nc1ccccc12)C(=O)NCc1ccc2c(c1)OCO2`, the max response is reported as 7.58% (inactive).
With `O=C(Nc1ccc2c(c1)CCC2)c1cccc(S(=O)(=O)N2CCN(c3ccc(F)cc3)CC2)c1` the max response was 18.6% (active).
For `COc1ccc(CC(=O)NC(C)CCc2ccccc2)cc1` (stereo unspecified), the max response was -0.862% (inactive).
For `CCC(=O)c1ccc(OCC(O)Cn2nc(C)c(C(C)=O)c2C)cc1` (stereo unspecified), the max response was -6.71% (inactive).
In the case of `O=S(=O)(Nc1cccc(Oc2ccc(Cl)cc2)n1)c1ccc(F)cc1`, the max response is reported as -1.16% (inactive).
In the case of `Cc1ccc(S(=O)(=O)N(CC(O)CN2C(=O)NC(C)(C)C2=O)c2cccc([N+](=O)[O-])c2)cc1` (stereo unspecified), the max response is reported as -3.67% (inactive).
In the case of `Cc1cc(C(=O)CSc2nc(N)cc(=O)[nH]2)c(C)n1-c1cccc(F)c1`, the max response is reported as 7.82% (inactive).
In the case of `Nc1nc(SC23CC4CC(CC(C4)C2)C3)ns1`, the max response is reported as -2.92% (inactive).
In the case of `CN(C)Cc1c(O)ccc2c(=O)c(-c3ccccc3Cl)coc12`, the max response is reported as 1.67% (inactive).
For `COc1ccc(NC(=O)NCCN2CCN(c3ccc(C)cc3)CC2)c(Cl)c1`, the max response was -1.67% (inactive).
